# From PubChem BioAssay
# Activity calls are given as the source filed them.
# Tests used:
# [1] = test system: Wnt5a (protein binding on small-molecule microarray); assay: small molecules binding Wnt5a protein – biophysical, small-molecule microarray, 635/667 nm fluorescence, primary screen (AID 1142); conditions: 635 nm fluorescence, higher = more signal;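 also: fluorescence read at 667 nm with signal to noise per printed feature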
# [2] = ATP-based viability of Huh7 replicon cells – cell-based, CellTiter-Glo luminescence, basal, 48 h, cytotoxicity control for HCV replication inhibitor project, primary screen (AID 1143); conditions: higher = more signal, called active from +8 up or from −8 down;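 also: Huh7 hepatoma cells carrying a hepatitis C replication reporter with no stimulus; test concentration not given here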
# [3] = basal CRE-LacZ reporter activity in PC12 – cell-based, unstimulated, primary screen (AID 1145); conditions: no forskolin, luminescence, 4.5 h, higher = more signal, called active from +8 up or from −8 down
# [4] = forskolin-driven CRE-LacZ activity in PC12 – cell-based, CRE-LacZ reporter, forskolin-stimulated, primary screen (AID 1146); conditions: luminescence, 4.5 h, higher = more signal, called active from +8 up or from −8 down;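 also: PC12 cells with 6xCRE LacZ reporter stimulated by forskolin 10 µM; beta-galactosidase reporter signal reflecting CREB driven transcription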
# [5] = biological target: Streptavidin (Streptomyces avidinii) (UniProt P22629); assay: compounds binding control protein streptavidin – biophysical, small-molecule microarray, 635/667 nm fluorescence, artefact control for SMM compound annotation, primary screen (AID 1147); conditions: higher = more signal;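 also: signal reflects streptavidin binding to arrayed compounds as a control protein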
# Streptavidin (Streptomyces avidinii), sequence (P22629 whole entry, looked up): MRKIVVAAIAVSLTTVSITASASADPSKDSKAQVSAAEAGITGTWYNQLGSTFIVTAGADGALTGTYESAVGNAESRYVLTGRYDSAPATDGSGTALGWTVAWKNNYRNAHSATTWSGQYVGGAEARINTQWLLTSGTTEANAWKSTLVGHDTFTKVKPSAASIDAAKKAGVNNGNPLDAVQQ
# [6] = probe aInhba binding on compound microarray – biochemical, small-molecule microarray, 635/667 nm fluorescence, primary screen (AID 1148); conditions: higher = more signal;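 also: score merges 667nm spot fluorescence with signal-to-noise for antibody binding to printed compounds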
# Torsin-1A (Homo sapiens) [7] = biological target: Torsin-1A (Homo sapiens) (UniProt O14656); assay: TOR1A wild-type binding on microarray – cell lysate, small-molecule microarray, lysate, 635/667 nm, primary screen (AID 1149); conditions: COS7 hTOR1A-WT lysate, 635 nm fluorescence, higher = more signal
# Torsin-1A (Homo sapiens), sequence (O14656 whole entry, looked up): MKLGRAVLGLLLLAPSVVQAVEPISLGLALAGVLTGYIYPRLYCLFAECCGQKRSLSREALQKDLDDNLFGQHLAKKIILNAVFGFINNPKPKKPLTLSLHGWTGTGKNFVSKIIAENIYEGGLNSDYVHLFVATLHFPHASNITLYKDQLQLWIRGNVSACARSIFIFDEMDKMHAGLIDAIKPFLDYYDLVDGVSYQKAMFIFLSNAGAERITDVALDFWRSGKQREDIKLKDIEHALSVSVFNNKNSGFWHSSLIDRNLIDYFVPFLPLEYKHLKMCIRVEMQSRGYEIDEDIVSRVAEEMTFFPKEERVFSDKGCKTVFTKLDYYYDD
# Torsin-1A (Homo sapiens) [8] = biological target: Torsin-1A (Homo sapiens) (UniProt O14656); assay: torsin A mutant lysate binding on microarrays – cell lysate, small-molecule microarray, COS7 lysate, 635/667 nm fluorescence, primary screen (AID 1150); conditions: COS7 hTOR1A mutant lysate, 635 nm fluorescence, higher = more signal;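 also: score pools 667 nm emission and signal to noise measuring lysate protein binding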
# [9] = test system: Sonic hedgehog protein (Shh); assay: Sonic hedgehog microarray binding compounds – biochemical, small-molecule microarray, 635/667 nm fluorescence, primary screen (AID 1151); conditions: 635 nm fluorescence, higher = more signal;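 also: Shh protein binding to compounds spotted on small-molecule microarray slides; score combines spot fluorescence intensity with signal-to-noise across triplicate slides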
# [10] = optical density shifts of acrAB sulA E. coli – strain DRC41, OD650, 48 h, E. coli filamentation inducer project, primary screen (AID 1152); conditions: higher = more signal, called active from +8 up or from −8 down;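 also: E. coli MC1000 strain DRC41 lacking acrAB efflux pump and sulA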
# [11] = probe aLefty1 binding on compound microarray – biochemical, small-molecule microarray, 635/667 nm fluorescence, primary screen (AID 1153); conditions: higher = more signal;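 also: score merges spot fluorescence with signal-to-noise ratio from the scanned slide images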
# [12] = plasmodial surface anion channel blockers, osmotic lysis – cell-based, P. falciparum Indochina, OD700, 1 h, primary screen (AID 1154); conditions: P. falciparum Indochina infected RBC osmotic lysis, higher = more signal, called active from +8 up or from −8 down
# [13] = plasmodial surface anion channel blockers, osmotic lysis – cell-based, P. falciparum Indochina, OD700, 2 h, primary screen (AID 1155);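 also: lysis reports solute entry through the parasite surface anion channel PSAC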; conditions: P. falciparum Indochina infected erythrocytes, higher = more signal, called active from +8 up or from −8 down
# [14] = changes in parasitized red cell lysis, either direction – P. falciparum Indochina, OD700, 3 h, PSAC antagonist project, primary screen (AID 1156); conditions: P. falciparum-infected erythrocytes, osmotic lysis, higher = more signal, called active from +8 up or from −8 down
# [15] = plasmodial surface anion channel blockers, osmotic lysis – cell-based, P. falciparum Indochina, OD700, 18 h, primary screen (AID 1157); conditions: P. falciparum Indochina infected erythrocytes, osmotic lysis OD700, 18 h; higher = more signal, called active from +8 up or from −8 down
# [16] = S6 kinase pathway phospho-S6 level changes – cell-based, A549, cytoblot, luminescence, serum-stimulated, primary screen (AID 1158); conditions: 5 h, higher = more signal;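 also: serum-stimulated A549 lung adenocarcinoma cells; signal is phosphorylated S6 detected by cytoblot immunostaining with HRP secondary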
# [17] = biological target: NADPH oxidase 2 (Homo sapiens) (UniProt P04839); assay: compounds shifting NOX2 Amplex Red fluorescence – cell-based, HEK293-NOX2, PMA-stimulated, NOX inhibitor project, primary screen (AID 1159); conditions: 45 min, higher = more signal, called active from +8 up or from −8 down; also: test concentration not given here
# NADPH oxidase 2 (Homo sapiens), sequence (P04839 whole entry, looked up): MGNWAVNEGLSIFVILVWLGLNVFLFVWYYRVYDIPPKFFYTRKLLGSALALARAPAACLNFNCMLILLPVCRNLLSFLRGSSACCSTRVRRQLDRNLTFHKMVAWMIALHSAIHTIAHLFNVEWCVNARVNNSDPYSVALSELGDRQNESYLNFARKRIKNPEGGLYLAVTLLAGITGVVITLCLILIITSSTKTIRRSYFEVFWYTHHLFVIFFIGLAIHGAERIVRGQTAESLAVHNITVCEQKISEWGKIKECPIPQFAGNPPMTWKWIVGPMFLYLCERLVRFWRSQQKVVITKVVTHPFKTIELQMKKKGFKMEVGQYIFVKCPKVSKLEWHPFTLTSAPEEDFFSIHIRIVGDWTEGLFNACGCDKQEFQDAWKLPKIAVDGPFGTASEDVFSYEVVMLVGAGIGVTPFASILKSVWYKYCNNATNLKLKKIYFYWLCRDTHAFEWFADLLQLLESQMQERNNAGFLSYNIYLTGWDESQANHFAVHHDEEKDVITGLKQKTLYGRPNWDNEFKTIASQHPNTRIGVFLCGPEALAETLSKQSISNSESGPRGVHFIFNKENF
# [18] = biological target: NADPH oxidase 4 (Homo sapiens) (UniProt Q9NPH5); assay: compounds shifting NOX4 Amplex Red fluorescence – cell-based, HEK293-NOX4, tetracycline-induced, NOX inhibitor project, primary screen (AID 1160); conditions: HEK293-NOX4, Amplex Red H2O2 fluorescence, 45 min; higher = more signal, called active from +8 up or from −8 down
# NADPH oxidase 4 (Homo sapiens), sequence (Q9NPH5 whole entry, looked up): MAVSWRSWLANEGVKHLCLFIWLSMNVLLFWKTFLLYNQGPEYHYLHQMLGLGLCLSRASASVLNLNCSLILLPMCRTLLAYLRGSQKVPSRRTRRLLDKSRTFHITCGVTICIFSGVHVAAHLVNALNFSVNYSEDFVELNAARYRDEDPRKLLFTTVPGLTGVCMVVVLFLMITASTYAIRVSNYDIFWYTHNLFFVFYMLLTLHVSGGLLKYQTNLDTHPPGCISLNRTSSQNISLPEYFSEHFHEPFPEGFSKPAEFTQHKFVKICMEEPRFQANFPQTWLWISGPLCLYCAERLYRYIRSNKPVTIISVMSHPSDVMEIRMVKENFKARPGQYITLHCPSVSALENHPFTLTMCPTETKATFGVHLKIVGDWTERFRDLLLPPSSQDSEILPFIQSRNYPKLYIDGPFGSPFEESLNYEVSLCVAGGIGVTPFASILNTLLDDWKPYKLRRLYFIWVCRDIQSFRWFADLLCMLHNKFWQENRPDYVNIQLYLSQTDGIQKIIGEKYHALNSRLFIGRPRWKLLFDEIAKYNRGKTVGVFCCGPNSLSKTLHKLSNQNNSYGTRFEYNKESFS
# [19] = biological target: NADPH oxidase 5 (Homo sapiens) (UniProt Q96PH1); assay: compounds shifting NOX5 Amplex Red fluorescence – cell-based, HEK293-NOX5, NOX inhibitor project, primary screen (AID 1161); conditions: HEK293-NOX5, ionomycin, 45 min, higher = more signal
# NADPH oxidase 5 (Homo sapiens), sequence (Q96PH1 whole entry, looked up): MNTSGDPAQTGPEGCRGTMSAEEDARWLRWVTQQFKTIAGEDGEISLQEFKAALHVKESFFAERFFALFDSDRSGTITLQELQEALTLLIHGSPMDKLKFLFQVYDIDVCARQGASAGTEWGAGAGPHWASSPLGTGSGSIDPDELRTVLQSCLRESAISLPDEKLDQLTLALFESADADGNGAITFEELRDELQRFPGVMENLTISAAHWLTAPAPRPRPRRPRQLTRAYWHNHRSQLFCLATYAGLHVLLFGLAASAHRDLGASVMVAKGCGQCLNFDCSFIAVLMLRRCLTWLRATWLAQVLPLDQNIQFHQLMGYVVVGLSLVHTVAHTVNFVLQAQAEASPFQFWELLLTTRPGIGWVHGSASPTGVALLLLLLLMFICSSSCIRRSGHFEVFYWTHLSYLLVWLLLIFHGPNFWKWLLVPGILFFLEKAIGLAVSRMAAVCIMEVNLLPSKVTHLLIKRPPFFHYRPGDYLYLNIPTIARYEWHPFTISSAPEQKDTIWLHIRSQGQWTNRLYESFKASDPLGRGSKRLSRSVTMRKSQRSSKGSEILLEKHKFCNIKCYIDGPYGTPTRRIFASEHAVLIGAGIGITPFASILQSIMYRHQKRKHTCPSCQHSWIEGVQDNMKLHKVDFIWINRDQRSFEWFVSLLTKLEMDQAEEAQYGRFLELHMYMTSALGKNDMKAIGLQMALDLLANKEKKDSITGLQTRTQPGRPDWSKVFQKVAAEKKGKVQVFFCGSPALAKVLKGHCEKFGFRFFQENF
# [20] = compound effects on lung adenocarcinoma cell viability – A549, calcein-AM fluorescence, 48 h, basal, profiling panel (AID 1162); conditions: higher = more signal; also: test concentration not given here
SMILES,composite z-score [1],z-score [2],z-score [3],z-score [4],composite z-score [5],composite z-score [6],composite z-score (Torsin-1A (Homo sapiens) [7]),composite z-score (Torsin-1A (Homo sapiens) [8]),composite z-score [9],z-score [10],composite z-score [11],z-score [12],z-score [13],z-score [14],z-score [15],z-score [16],z-score [17],z-score [18],z-score [19],z-score [20]
C=CCC(OC(C)=O)[C@@H]1[C@@H](N(Cc2cc3ccccc3o2)C(=O)c2ccc(-c3ccccc3)cc2)c2cc(OCCCO)ccc2N1C(=O)c1ccc(-c2ccccc2)cc1 (stereo not given in full),0.0258,0.267 (inactive),0.6 (inactive),-0.625 (inactive),-0.0123,0.0497,-0.347,0.244,0.224,2.06 (inactive),0.0038,-0.0828 (inactive),0.179 (inactive),-0.0582 (inactive),-0.0337 (inactive),0.436,0.989 (inactive),-1.13 (inactive),0.786,0.0525
O=C(O)[C@H]1C[C@H]2C(=O)NCC(=O)N2[C@H]1c1cccc(OCCO)c1,0.0144,-0.812 (inactive),0.285 (inactive),-0.736 (inactive),0.42,0.263,0.836,0.654,0.821,2.08 (inactive),1.24,9.23 (active),1.29 (inactive),-1.73 (inactive),0.818 (inactive),0.617,1.81 (inactive),1.52 (inactive),1.61,-0.24
C=C(/C(=C/C[C@H](OC(=O)c1ccncc1)c1cccc(OCCO)c1)c1cc(C(=O)OC)ccc1OC)C(C)C,-0.158,-2.09 (inactive),8.57 (active),-0.669 (inactive),0.0287,-0.05,0.607,0.568,0.948,1.17 (inactive),-0.0984,10.2 (active),-0.289 (inactive),1.66 (inactive),-1.19 (inactive),0.402,1.62 (inactive),0.0371 (inactive),-1.71,0.396
C=CC[C@@]1(C(=O)NCc2ccccc2)N=C(c2ccc(OCCCO)cc2)O[C@@H]1c1ccccc1,0.102,-4.6 (inactive),-0.16 (inactive),-1.56 (inactive),0.344,0.0582,0.161,0.551,-0.435,2.48 (inactive),0.399,24.4 (active),11.3 (active),2.34 (inactive),0.546 (inactive),1.46,-0.189 (inactive),0.956 (inactive),-1.14,-0.506
O=C1O[C@H](c2ccccc2)[C@H](c2ccccc2)N2[C@H]1[C@@H](C(=O)Nc1nc3ccccc3s1)[C@]1(C(=O)Nc3ccc(C#CCCO)cc31)[C@H]2c1ccccc1OCCO,0.81,-2.88 (inactive),0.182 (inactive),-0.428 (inactive),1.11,0.279,0.795,0.778,0.384,2.34 (inactive),0.634,2.76 (inactive),2.95 (inactive),1.4 (inactive),1.69 (inactive),0.503,0.146 (inactive),0.228 (inactive),2.14,-0.655
C=C(C(=O)CC[C@@H](OC(C)=O)c1ccccc1OCCO)C(C)C,0.235,-4.89 (inactive),3.88 (inactive),-1.21 (inactive),-0.965,-0.0791,0.964,-0.353,1.09,1.19 (inactive),-0.29,0.425 (inactive),0.279 (inactive),-1.49 (inactive),0.479 (inactive),-0.258,1.24 (inactive),-0.759 (inactive),-2.43,-0.646
COCCCNC(=O)[C@@]1(Cc2ccccc2CN=[N+]=[N-])COC(c2ccc(OCCCO)cc2)=N1,1.18,-3.41 (inactive),-0.94 (inactive),-2.58 (inactive),0.257,0.283,1.22,0.669,0.13,2.58 (inactive),0.961,26.7 (active),22 (active),3.17 (inactive),3.5 (inactive),0.989,-2.47 (inactive),-1.03 (inactive),-2.89,0.395
NC(=O)N1C(=O)C2C(C1=O)C1C=C(c3ccc(CO)cc3)C2C(C2CC2)N1Cc1cc2c(cc1Br)OCO2 (stereo not given),0.0262,-1.15 (inactive),7.31 (inactive),-1.34 (inactive),0.368,0.134,0.32,0.127,1.39,0.737 (inactive),0.0671,14.4 (active),0.537 (inactive),-0.429 (inactive),-1.43 (inactive),0.215,2.92 (inactive),1.48 (inactive),-0.201,0.485
CC(C)C[C@@H]1NC(=O)[C@@]23C(=O)N[C@@H](Cc4ccccc4)C2[C@H](C)[C@@]2(C)O[C@H]2C3/C=C/C/C=C\CNC(=O)[C@H](Cc2ccccc2)NC1=O (stereo not given in full),-0.108,-4.13 (inactive),4.56 (inactive),-2.06 (inactive),-0.198,-0.082,0.305,0.384,0.46,1.76 (inactive),-0.147,1.53 (inactive),-0.0735 (inactive),0.966 (inactive),0.256 (inactive),0.497,-0.188 (inactive),0.692 (inactive),-3.15,0.823
